# Source: PubChem BioAssay
# D1 agonist: activates the human D1 dopamine receptor; P21728; HEK293 T-REx D1 cells, calcium flux, agonist mode; activation, % at 2 µM; 360,000 tested, 1% active; AID 504660; in the data active = activation above about 30%; note: 0% is about no effect
#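 Tetracycline-induced HEK293 TREx D1 cells, force-coupled to calcium signalling, were dye-loaded with a no-wash calcium kit. Compound was pin-added after a 10 s baseline. Fluorescence was read kinetically at 1 cycle/s for 180 s, with calcium rises flagged as agonism.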
# D1 antagonist: antagonists of human D1 dopamine receptor; 360,000 tested, 3.2% active; activity change, negative = inhibition, % at 10 µM; P21728; AID 504652; HEK293 TREx D1 cells, calcium flux, dopamine EC80; active compounds read low; in the data active = activity change below about -30%; note: % is set by controls: 0 for no effect and ±100 for the full control effect
#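 Cells carrying a force-coupled, tetracycline-inducible human D1 receptor report calcium flux. Each well gets a 10 s baseline, compound with 180 s monitoring, then an EC80 dopamine stimulus with a second 180 s kinetic read.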
# D1 potentiator: potentiators of human D1 dopamine receptor; P21728; HEK293 TREx D1 cells, calcium flux, dopamine EC20 potentiation; potentiation, % at 10 µM; 360,000 tested, 0.036% active; in the data active = potentiation above about 30%; note: 0% is about no effect
# D3 ag: D3 dopamine receptor (human) agonism. max activation, %. 410,000 tested, 0.58% active. D3R DiscoveRx beta-arrestin cells, luminescence, 90 min; in the data active = max activation above about 30%; note: 0% is about no effect
# Target sequence (P35462 whole entry, looked up): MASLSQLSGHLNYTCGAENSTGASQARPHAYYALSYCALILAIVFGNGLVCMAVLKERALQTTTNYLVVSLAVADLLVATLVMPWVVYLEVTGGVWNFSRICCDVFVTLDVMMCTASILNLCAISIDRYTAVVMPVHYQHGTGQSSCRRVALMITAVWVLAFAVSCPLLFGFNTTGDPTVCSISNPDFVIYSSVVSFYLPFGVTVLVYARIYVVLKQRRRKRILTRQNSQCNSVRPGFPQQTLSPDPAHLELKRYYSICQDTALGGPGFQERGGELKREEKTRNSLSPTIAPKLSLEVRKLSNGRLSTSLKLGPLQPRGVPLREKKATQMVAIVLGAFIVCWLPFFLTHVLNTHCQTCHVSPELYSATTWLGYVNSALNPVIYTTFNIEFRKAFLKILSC
#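 Agonist mode: compounds and dopamine controls were applied to plated cells for 90 min at 37 degrees C after an overnight attachment at 1500 cells/well. Luminescent read-out followed 30 - 60 minutes at room temperature with DiscoveRx detection reagent.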
# D3 antag: blocks the human D3 dopamine receptor; max response, negative = inhibition, %; D3R cells, DiscoveRx beta-arrestin luminescence, antagonist mode; active compounds read low; 360,000 tested, 2.5% active; AID 652054; P35462; in the data active = max response below about -50%; inconclusive = no clear call, values can overlap the other calls; note: % is set by controls: 0 for no effect and ±100 for the full control effect
#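 Cells plated overnight at 1500 cells/well, then exposed to library compounds with dopamine controls for 90 minutes at 37 degrees C. DiscoveRx reagent added for 30–60 minutes at room temperature; luminescence read, quantitative HTS format.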
# Active calls of the source: *; ? = inconclusive; / = no result shown. The list is not random: actives were taken first. Their share in the collection is about 6%.
SMILES,D1 agonist,D1 antagonist,D1 potentiator,D3 ag,D3 antag
O=S(=O)(c1ccc(C(F)(F)F)cc1)N1CCN(S(=O)(=O)c2ccc3c(c2)OCCO3)CC1,-1.1,10.9,6.6,/,/
COC(=O)CC1C(=O)NCCN1C(=S)Nc1ccc(F)cc1 (stereo not drawn),2.5,-36.8*,-5.3,8.1,6.2
O=C(C[n+]1ccc(C(=O)NCc2ccccc2)cc1)c1ccc(OC(F)F)cc1,2.7,-3.6,-1.7,7.2,0.9
CC1CC(C)CN(CCCNC(=O)c2cc3c(s2)-c2ccccc2OC3)C1 (stereo not drawn),7.3,1.0,-1.9,-2.9,-19.3
Fc1cccc(Cl)c1CSc1nnnn1-c1ccc2c(c1)OCO2,7.7,-32.1*,-5.6,-11.4,-21.8
CCc1ccc2oc(C(=O)N3CCN(c4ccc(OC)cc4)CC3)cc(=O)c2c1,5.6,-40.8*,-5.7,4.5,5.8
CC(=O)c1c(C(C)=O)c(C)n(NC(=O)c2ccccc2Cl)c1C,15.3,-49.1*,-11.8,7.3,-8.5
COc1ccc(C(=O)c2[nH]c(N)c(C(=O)NCCc3c[nH]c4ccccc34)c2-c2c(F)cccc2Cl)cc1,/,/,/,4.5,8.6
Cc1c(CN2CCC(C(=O)Nc3cccc(-c4cccc(Cl)c4)c3)CC2)cnn1C,1.8,12.7,-14.4,-3.5,-18.7
Cc1ccc(N2CCN(Cc3nnc(-c4ccccc4F)o3)CC2)c(C)c1,11.2,-50.1*,-3.5,-15.4,/
COC(=O)c1ccc(Nc2nc(C)nc3c2nnn3Cc2ccccc2)cc1,3.1,26.2,-4.6,3.5,-4.9
O=c1oc2ccccc2c2c1C(c1ccc(Cl)cc1)Nc1ccc3ccccc3c1-2 (stereo not drawn),1.2,-64.1*,-2.2,1.0,-23.3
CCCCCCN1C=C/C(=C\C=C(C#N)C#N)c2ccccc21,4.6,-3.6,-1.6,-16.4,-30.0
O=C(N/N=C/C1CC=CCC1)c1ccccc1O (stereo not drawn),0.8,2.5,3.7,-7.3,-17.3
O=C(CCCN1CCC(c2ccccc2)C1)c1ccc2c(c1)OCCO2 (stereo not drawn),6.5,-19.2,-7.0,-32.7,-81.5*
Cc1[nH]c(=S)c(C#N)c(C)c1Cc1ccc(Cl)cc1Cl,0.3,-50.8*,-5.0,4.6,191.5
O=S(=O)(Nc1ccccc1)c1ccc(NS(=O)(=O)c2c(F)cccc2F)cc1,-1.3,-3.6,1.3,40.7*,5.7
COc1cccc(-c2c(C(=O)N/N=C(\C)c3cccs3)nnn2-c2nonc2N)c1,215.9*,21.6,0.4,1.5,-7.4
CC(C)(CC(=O)O)CC(=O)Nc1ccc(Cl)c(Cl)c1,1.0,-58.3*,-3.2,2.9,14.6
COc1ccccc1C(CNC(=S)NCc1ccccc1)N1CCCC1 (stereo not drawn),6.4,4.5,-4.1,-20.4,-28.3
CC(=O)Nc1ccc(S(=O)(=O)N2CCC(c3nc4ccc(C)cc4[nH]3)CC2)cc1,-0.3,-22.8,-6.5,-0.5,-92.3*
Cc1cc(NC(=S)N(CCN2CCCCC2)Cc2ccco2)ccc1Cl,1.5,-38.2*,-9.8,-30.0,-24.0
Cc1cc2c(s1)c1cnn(Cc3cccc(F)c3F)c(=O)c1n2C,0.7,-9.5,4.9,/,/
CCCCNS(=O)(=O)CCNCc1ccc(OC)cc1,/,/,/,-49.9,-3.1
O=C(Nc1ccc2c(c1)OCCO2)C(CCc1ccccc1)N1CCN(c2ccc(F)cc2)CC1 (stereo not drawn),/,/,/,4.5,10.0
SMILES,D1 agonist,D1 antagonist,D1 potentiator,D3 ag,D3 antag
CCOC(=O)C1CCN(Cc2cc(=O)oc3c(C)c(C)ccc23)CC1,15.9,-20.0,-0.4,14.0,-15.3
Fc1ccc(OCCOCCN2CCCC2)cc1,/,/,/,-11.5,-2.9
CCN(CC)CCCNC(=O)c1cc2c(-c3cccc(OC)c3)nn(C)c2s1,0.8,-2.4,-3.5,-6.7,-82.2*
Cc1ccc(NC(=O)CCCn2nc(C)c3sc4ccccc4c3c2=O)c(Cl)c1,1.9,-45.1*,-3.9,4.3,/
COC(C[C@@H]1O[C@H]1C(=O)COCc1ccccc1)OC,/,/,/,-15.5,-26.7
COc1cc(/C=C2\CCC(C3CCCC3)C2=O)cc(OC)c1OC (stereo not drawn),2.3,-26.4,-1.8,4.7,0.0
Cc1ccc(OCCSc2nnc(-c3cccs3)n2C)cc1,-1.2,3.0,-5.8,1.1,13.3
COC(=O)C(=O)Nc1cccc2cccnc12,0.6,1.8,1.0,/,/
Cc1c(C(=O)Nc2c3c(nn2C(C)(C)C)CS(=O)(=O)C3)cccc1[N+](=O)[O-],1.1,-11.8,1.6,2.6,-8.8
Cc1cccc(NC(=O)C2=C(O)c3ccccc3N(C)S2(=O)=O)c1,-0.1,6.2,2.0,2.0,?
Cc1cccc(C(CC(=O)N2CCCCC2)c2ccccc2)c1O (stereo not drawn),2.3,7.5,-4.6,-7.3,7.0
COC1=CC(=O)C=C(OC)C1(O)CC(C)=O,/,/,/,0.0,-55.6*
O=[N+]([O-])c1cccc(S(=O)(=O)NCc2ccncc2)c1,4.1,-8.6,-3.8,12.8,-13.5
Cc1cc(OCc2cc(C(=O)N(C)C3CCOC3)no2)cc(C)c1Cl (stereo not drawn),12.3,-47.3*,-3.5,-12.3,-10.1
CCCOC(=O)CCCCCCCCC(O)CN1CCCCC1 (stereo not drawn),54.4*,-56.0*,-1.5,-21.6,-15.4
NC(=O)c1cc(Cl)cn(-c2ccccc2)c1=O,1.6,-47.8*,/,-2.9,-1.3
Cc1ccc(CCNC(=O)c2nn(C)c3c2CSc2ccccc2-3)cc1,0.7,4.7,-0.3,-8.8,/
Cc1ccc2c(c1)N(C(=O)CCC(=O)N1CCOCC1)CCO2,2.6,-31.2*,-10.2,5.5,7.6
Cc1cccc(N2C(=O)N3[C@H](c4ccc(Cl)cc4)[C@@H]4C(=O)N(C5CCCCC5)C(=O)[C@@H]4[C@]3(Cc3ccc(Cl)cc3)C2=O)c1,10.6,-40.3*,-8.1,-2.4,-7.0
CC(C)c1ccc(NC(=O)CN(Cc2ccccc2)S(C)(=O)=O)cc1,42.1*,-19.9,-6.5,0.6,-5.1
CC1CCCC(C)N1CCCNC(=O)c1ccc2c(c1)NC(=O)c1ccccc1S2 (stereo not drawn),2.6,-6.7,-7.7,-0.5,-18.3
CCN1CCN(C(=O)c2ccc3c(c2)N(Cc2cc(C)ccc2C)C(=O)c2ccccc2S3=O)CC1 (stereo not drawn),2.9,-9.0,-4.0,-23.0,/
COc1ccc(CNC(=O)C(C)Sc2ccc(C)cc2)cc1 (stereo not drawn),-0.6,-6.1,2.2,3.2,3.4
CC(=O)Oc1ccc(C(=O)Nc2ccccc2C(=O)Nc2ccc(C(=O)O)cc2)cc1,1.7,-6.9,0.5,0.8,6.1
CCOC(=O)CNC(=O)C1CCCc2c1[nH]c1ccc(Cl)cc21 (stereo not drawn),16.2,-35.4*,-3.1,8.0,1.3
N#C/C(=C\c1cc(Br)c(O)c(Br)c1)c1nc2ccccc2c(=O)[nH]1,170.8*,13.1,11.9,-10.7,/
CC1=C(C(N)=O)C(c2cccc(Br)c2)n2nc(SCc3ccccc3Cl)nc2N1 (stereo not drawn),0.6,6.4,-4.0,55.9*,/
